# Results filed as inconclusive are left out. Where a call stands in place of a potency, no number is given. The source made the active and inactive calls. Unless noted, the call rests on the fitted dose curve; in most records, active means well fitted curve in the direction sought with a large enough effect; inconclusive means small, poorly fitted or top-dose-only effect, or another doubt; inactive means no such curve, though single readings can be large; an effect the other way counts as inactive or inconclusive.
# Assays:
# [1] = target: Cytochrome P450 1A2 (Homo sapiens) (UniProt P05177); test: p450-cyp1a2 (AID 410; calls by dose curve)
# Sequence of Cytochrome P450 1A2 (Homo sapiens) (P05177 whole entry, looked up): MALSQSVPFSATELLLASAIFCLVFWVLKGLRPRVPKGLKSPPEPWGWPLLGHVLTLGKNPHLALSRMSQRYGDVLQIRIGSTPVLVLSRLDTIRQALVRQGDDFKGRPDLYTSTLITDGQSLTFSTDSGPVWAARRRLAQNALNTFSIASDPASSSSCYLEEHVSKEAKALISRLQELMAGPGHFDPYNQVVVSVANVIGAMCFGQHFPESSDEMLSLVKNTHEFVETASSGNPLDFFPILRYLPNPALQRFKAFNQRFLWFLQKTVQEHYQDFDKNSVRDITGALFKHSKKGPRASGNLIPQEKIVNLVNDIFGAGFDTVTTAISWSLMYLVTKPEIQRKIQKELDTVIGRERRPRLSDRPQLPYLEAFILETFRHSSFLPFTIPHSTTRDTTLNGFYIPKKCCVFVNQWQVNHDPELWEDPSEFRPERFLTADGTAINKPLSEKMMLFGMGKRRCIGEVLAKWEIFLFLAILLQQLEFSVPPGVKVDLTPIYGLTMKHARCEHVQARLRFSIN
# Method in brief: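 20nM CYP1A2, 100uM Luciferin-ME (=Km), 100mM KPO4; cpd 10 min RT; +NADPH regen, 60 min RT; stop/detect 20 min; luminescence. Normalized to furafylline 57 uM = full inhibition.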
# [2] = NFAT Signaling Pathway (AID 444; active means well fitted curve in either direction with a large enough effect, not every such curve was filed as active;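 further: carbachol stimulus at about its EC50 of 1 µM final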); conditions: Jurkat NFAT-bla M1, carbachol, beta-lactamase ratio, 5 h; at 38 µM (top of the series)
# Method in brief: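 Jurkat cells with NFAT-driven β-lactamase reporter and co-expressed M1 receptor, stimulated with carbachol (final 1 uM, ~EC50), compound titration, 5 h at 37 °C. CCF4 loaded 1 h at RT; 460/530 nm ratio gave %activity and AC50.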
# [3] = target: Glucocorticoid receptor (Homo sapiens) (UniProt P04150); test: GR-GFP Redistribution (AID 450;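 active means compounds whose dose series gives a full or clear partial fitted curve of increased nuclear translocation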; further: potency means the concentration at half of the fitted maximal effect); conditions: U2OS GR-GFP nuclear translocation, laser cytometry, 2 h
# Sequence of Glucocorticoid receptor (Homo sapiens) (P04150 whole entry, looked up, the tested form may be a part): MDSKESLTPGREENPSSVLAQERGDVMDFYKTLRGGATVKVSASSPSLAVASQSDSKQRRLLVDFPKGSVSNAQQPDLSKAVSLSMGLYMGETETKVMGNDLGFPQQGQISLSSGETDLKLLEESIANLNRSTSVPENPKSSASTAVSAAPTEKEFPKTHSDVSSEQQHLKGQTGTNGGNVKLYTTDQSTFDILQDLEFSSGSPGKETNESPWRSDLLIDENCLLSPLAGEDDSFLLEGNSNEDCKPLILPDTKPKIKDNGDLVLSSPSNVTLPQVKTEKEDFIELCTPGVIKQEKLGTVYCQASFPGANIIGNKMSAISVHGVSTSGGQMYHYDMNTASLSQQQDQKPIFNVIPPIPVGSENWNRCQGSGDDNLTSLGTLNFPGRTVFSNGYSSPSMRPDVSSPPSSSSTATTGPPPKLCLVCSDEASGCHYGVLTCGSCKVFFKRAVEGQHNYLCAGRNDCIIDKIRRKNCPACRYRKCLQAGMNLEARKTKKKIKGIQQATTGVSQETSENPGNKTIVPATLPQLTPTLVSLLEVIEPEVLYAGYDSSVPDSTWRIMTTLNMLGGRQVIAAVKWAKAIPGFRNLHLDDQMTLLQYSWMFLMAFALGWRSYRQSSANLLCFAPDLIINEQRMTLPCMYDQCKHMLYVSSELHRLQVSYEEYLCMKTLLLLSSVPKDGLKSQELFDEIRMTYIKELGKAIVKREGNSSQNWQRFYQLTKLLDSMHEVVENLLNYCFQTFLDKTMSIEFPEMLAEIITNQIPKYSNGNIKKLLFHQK
# [4] = target: Glucocorticoid receptor (Homo sapiens) (UniProt P04150); test: GR-EFC Redistribution (AID 451; calls by dose curve; further: potency means the concentration at half of the fitted maximal effect); conditions: CHO-K1 GR-EFC translocation, beta-gal luminescence, 2 h
# Method in brief: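 CHO-K1 cells expressing nuclear EA and GR-ED fragments of b-gal; compounds titrated up to 46 uM final, 2 h at 37 C. GR nuclear translocation read as complemented b-gal luminescence after 1 h RT detection.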
# [5] = target: Mitogen-activated protein kinase 10 (Mus musculus) (UniProt Q61831); test: JNK3 AlphaScreen Assay (AID 530; active means well fitted curve in either direction with a large enough effect, not every such curve was filed as active;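 further: kinase came from lysate of stimulated human HepG2 cells; signal reports phosphorylation of biotinylated GST-cJun 1-79 at Ser73 with 10 µM ATP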)
# Method in brief: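 HepG2 lysate (IL-1b/TNFa pre-activated) + biotin-GST-cJun 1-79 + anti-pSer73 cJun; cpd titration, 15 min RT; ATP 10 uM start; Tris pH 7.6, MgCl2, DTT, vanadate; beads in EDTA buffer; AlphaScreen.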
# [6] = target: 3',5'-cyclic-AMP phosphodiesterase 4B (Homo sapiens) (UniProt Q07343); test: qHTS Assay for Inhibitors of PDE-IV (AID 607; active means well fitted activation curve with a large enough effect in the main read-out, with a control signal flat, not every such curve was filed as active)
# Sequence of 3',5'-cyclic-AMP phosphodiesterase 4B (Homo sapiens) (Q07343 whole entry, looked up): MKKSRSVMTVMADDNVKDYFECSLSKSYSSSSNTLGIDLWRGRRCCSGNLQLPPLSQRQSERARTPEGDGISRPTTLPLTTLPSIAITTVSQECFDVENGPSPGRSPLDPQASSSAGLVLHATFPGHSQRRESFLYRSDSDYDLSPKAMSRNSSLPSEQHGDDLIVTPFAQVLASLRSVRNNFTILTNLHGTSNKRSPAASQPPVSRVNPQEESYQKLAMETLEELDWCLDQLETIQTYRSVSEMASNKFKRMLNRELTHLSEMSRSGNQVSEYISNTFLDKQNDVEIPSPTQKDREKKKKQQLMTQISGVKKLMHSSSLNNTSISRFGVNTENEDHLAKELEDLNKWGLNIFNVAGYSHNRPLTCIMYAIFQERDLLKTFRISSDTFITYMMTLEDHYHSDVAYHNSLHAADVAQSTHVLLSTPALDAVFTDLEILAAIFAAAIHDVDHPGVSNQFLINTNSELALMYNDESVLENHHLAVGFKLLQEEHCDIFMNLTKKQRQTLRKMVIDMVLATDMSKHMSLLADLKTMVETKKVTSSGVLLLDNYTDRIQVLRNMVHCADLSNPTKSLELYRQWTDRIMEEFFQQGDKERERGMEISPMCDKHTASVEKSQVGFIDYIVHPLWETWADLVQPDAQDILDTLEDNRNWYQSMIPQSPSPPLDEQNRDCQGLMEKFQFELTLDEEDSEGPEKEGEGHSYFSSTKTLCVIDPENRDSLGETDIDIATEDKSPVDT
# Method in brief: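 The readout is membrane depolarisation from a cAMP-sensing CNG channel, detected with a potential dye at ex 535/em 590. Cells were HEK293-derived (endogenous PDE-IV) at 1000 cells/well, titrated up to 22.9 uM final.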
# [7] = target: Guanine nucleotide-binding protein G(i) subunit alpha-1 (Homo sapiens) (UniProt P63096); test: qHTS Assay for Inhibitors of RGS12 GoLoco Motif Activity (Green Fluorophore) (AID 879);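 further: negative values mean loss of peptide binding seen as reduced polarization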
# Method in brief: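 A drop in FITC polarization marked displacement of the FITC-tagged RGS12 GoLoco peptide (10 nM) from Gαi1 (50 nM). Compounds were incubated 10 min at room temperature in Tris pH 7.5 buffer containing 150 mM NaCl, 0.1 mM GDP and 0.05% NP40; unlabeled peptide titration served as control.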
# [8] = target: Cytochrome P450 3A4 (Homo sapiens) (UniProt P08684); test: qHTS Assay for Activators of Cytochrome P450 3A4 (AID 885); further: nearly all actives have a fitted effect of over 65% in size
# Sequence of Cytochrome P450 3A4 (Homo sapiens) (P08684 whole entry, looked up): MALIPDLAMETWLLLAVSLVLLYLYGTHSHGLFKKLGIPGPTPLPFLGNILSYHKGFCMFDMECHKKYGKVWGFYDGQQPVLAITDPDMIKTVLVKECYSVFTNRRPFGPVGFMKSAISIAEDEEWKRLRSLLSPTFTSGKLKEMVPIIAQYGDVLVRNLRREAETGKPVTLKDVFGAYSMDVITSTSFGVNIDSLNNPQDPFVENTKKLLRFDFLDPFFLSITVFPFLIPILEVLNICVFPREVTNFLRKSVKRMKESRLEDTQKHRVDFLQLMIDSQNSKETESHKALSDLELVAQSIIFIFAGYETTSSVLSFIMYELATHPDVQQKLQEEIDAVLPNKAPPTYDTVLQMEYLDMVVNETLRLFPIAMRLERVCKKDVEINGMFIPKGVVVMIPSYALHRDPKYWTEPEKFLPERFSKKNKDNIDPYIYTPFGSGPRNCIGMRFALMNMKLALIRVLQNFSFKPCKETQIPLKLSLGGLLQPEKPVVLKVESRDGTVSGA
# Method in brief: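 Activators are scored by enhanced luminescence from CYP3A4 conversion of luciferin-PPXE (25uM, equal to KM) to luciferin, after 60 min at RT with an NADPH-regenerating system.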
# [9] = target: Muscarinic acetylcholine receptor M1 (Rattus norvegicus) (UniProt P08482); test: qHTS Assay for Antagonists of Acetylcholine Muscarinic M1 Receptor: Kinetic Measurement of Intracellular Calcium Response (AID 943);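 further: Fluo-4 calcium signal as peak divided by basal fluorescence over 4 min; nearly all actives have a fitted effect of over 75% in size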
# Sequence of Muscarinic acetylcholine receptor M1 (Rattus norvegicus) (P08482 whole entry, looked up): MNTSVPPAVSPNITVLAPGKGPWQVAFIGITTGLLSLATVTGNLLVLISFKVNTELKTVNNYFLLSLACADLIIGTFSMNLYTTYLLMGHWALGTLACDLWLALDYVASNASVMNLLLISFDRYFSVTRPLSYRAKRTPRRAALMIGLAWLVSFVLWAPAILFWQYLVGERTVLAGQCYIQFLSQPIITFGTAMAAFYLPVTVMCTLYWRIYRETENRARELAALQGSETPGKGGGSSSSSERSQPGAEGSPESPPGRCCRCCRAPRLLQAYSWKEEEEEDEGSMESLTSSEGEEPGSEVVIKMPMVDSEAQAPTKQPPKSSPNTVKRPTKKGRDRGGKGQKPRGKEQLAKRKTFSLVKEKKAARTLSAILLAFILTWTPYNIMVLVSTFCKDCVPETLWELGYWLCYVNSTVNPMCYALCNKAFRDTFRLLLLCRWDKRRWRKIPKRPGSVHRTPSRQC
# Method in brief: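 Read-out: peak over basal Fluo-4 fluorescence, kinetic at 1 Hz for 4 min after EC80 carbachol (100 nM final). Rat M1-CHO cells, dye loaded 1 h at 37C, compound added 10 min before agonist.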
# [10] = target: Muscarinic acetylcholine receptor M1 (Rattus norvegicus) (UniProt P08482); test: qHTS Assay for Antagonists of Acetylcholine Muscarinic M1 Receptor: Measurement of IP-One Response (AID 944); further: nearly all actives have a fitted effect of over 75% in size
# Method in brief: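 Read-out: HTRF competition between d2-IP1 and Eu-cryptate anti-IP1 antibody, emission 620 and 665 nm. Stimulus was carbachol, EC80 (200 nM), for 30 min in M1-CHO cells (rat receptor), after 10 min compound pre-treatment.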
# [11] = target: Pyruvate kinase (Leishmania mexicana) (UniProt Q27686); test: qHTS Validation Assay for Inhibitors of Leishmania Mexicana Pyruvate Kinase (AID 945)
# Sequence of Pyruvate kinase (Leishmania mexicana) (Q27686 2-499 E452W): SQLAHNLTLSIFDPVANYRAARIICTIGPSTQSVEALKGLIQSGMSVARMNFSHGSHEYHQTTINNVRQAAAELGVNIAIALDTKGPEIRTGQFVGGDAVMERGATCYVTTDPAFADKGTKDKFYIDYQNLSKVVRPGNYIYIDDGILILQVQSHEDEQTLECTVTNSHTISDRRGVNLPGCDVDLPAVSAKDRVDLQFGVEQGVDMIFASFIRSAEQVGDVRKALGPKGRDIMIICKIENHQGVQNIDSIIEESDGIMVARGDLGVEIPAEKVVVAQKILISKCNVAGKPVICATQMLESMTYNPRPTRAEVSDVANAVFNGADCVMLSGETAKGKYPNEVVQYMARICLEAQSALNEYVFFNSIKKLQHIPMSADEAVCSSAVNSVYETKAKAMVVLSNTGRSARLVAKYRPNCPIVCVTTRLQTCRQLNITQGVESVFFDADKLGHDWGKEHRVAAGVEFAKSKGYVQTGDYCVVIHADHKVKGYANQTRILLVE
# Method in brief: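 Read-out: luminescence from PKLight stop/detection reagent, data normalized to DMSO. Reaction: 0.2 nM E451W LmPYK, 0.5 mM PEP, 0.1 mM ADP, pH 7.2, 1 h room temperature.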
# [12] = target: Pyruvate kinase PKM (Homo sapiens) (UniProt P14618); test: qHTS Assay for Activators of Human Muscle Pyruvate Kinase (AID 954; active means well fitted curve in the direction sought with a large enough effect, not every such curve was filed as active)
# Sequence of Pyruvate kinase PKM (Homo sapiens) (P14618 whole entry, looked up): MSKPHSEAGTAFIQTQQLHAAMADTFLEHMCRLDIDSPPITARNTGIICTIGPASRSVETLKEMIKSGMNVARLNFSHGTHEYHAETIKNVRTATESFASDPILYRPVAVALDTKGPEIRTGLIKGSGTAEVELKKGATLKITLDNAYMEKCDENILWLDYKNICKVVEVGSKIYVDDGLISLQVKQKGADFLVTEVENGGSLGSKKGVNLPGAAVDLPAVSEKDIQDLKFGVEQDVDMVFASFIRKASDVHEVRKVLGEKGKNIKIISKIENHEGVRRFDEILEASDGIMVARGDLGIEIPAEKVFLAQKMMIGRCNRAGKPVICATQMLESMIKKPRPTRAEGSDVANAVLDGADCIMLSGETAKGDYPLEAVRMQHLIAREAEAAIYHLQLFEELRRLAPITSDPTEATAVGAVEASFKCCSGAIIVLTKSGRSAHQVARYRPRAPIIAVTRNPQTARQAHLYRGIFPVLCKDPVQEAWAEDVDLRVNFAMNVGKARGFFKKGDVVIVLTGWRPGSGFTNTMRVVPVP
# Method in brief: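 PKM2, human, >95% pure, 0.1 nM; PEP 0.5 mM (Km), ADP 0.1 mM; 50 mM imidazole pH 7.2, 50 mM KCl, 0.01% Tween 20, 0.05% BSA; 1 h RT; luciferase luminescence readout.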
# [13] = target: alpha-glucosidase (Oryza sativa, rice) (UniProt Q653V4); test: Counterscreen for Glucocerebrosidase Inhibitors: qHTS Assay for Rice alpha-Glucosidase at pH 5.0 (AID 997)
# Method in brief: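 Endpoint fluorogenic assay at pH 5.0: compounds (0.7 nM to 77 uM) titrated against 4 nM rice enzyme and 400 uM 4-MU-alpha-glucoside for 20 min at room temperature; NaOH/glycine stop, read ex 365/em 440 nm, Hill-fitted AC50.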
# [14] = target: DNA repair nuclease/redox regulator APEX1 (Homo sapiens) (UniProt P27695); test: qHTS Validation Assay for Inhibitors of the Human Apurinic/apyrimidinic Endonuclease 1 (APE1) (AID 1705;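 further: TAMRA fluorescence gain over two minutes as APE1 cuts a quenched THF abasic duplex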)
# Method in brief: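 Activity read as rising fluorescence (598 nm emission, 525 nm excitation) from incision of a TAMRA/BHQ-2 duplex carrying a THF abasic site (50 nM). Compound and enzyme sat 15 min at RT before substrate start; signal change between first and third 60-s reads.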
# [15] = Counterscreen for APE1 Inhibitors: Fluorescent Dye Displacement Validation Assay (AID 1707)
# Method in brief: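 Endpoint fluorescence read at 480 nm excitation / 540 nm emission; DNA-binding compounds lower signal by displacing 250 nM Thiazole Orange from 50 nM dsDNA containing a tetrahydrofuran abasic site, Tris-HCl pH7.5 buffer with NaCl and MgCl2.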
# [16] = target: Endonuclease 4 (Escherichia coli (strain K12)) (UniProt P0A6C1); test: Counterscreen for APE1 Inhibitors: qHTS Validation Assay for Inhibitors of Endonuclease IV (AID 1708)
# Method in brief: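 Read-out: fluorescence rise (ex 525/em 598 nm) from incision of a TAMRA/BHQ-2 double-stranded THF abasic-site substrate (50 nM), measured kinetically; third-minus-first read difference gave reaction progress. Enzyme 2 nM.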
# [17] = qHTS for differential inhibitors of proliferation of Plasmodium falciparum line 3D7 (AID 1876);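 further: parasite growth measured after three days of culture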
# [18] = qHTS for differential inhibitors of proliferation of Plasmodium falciparum line D10 (AID 1877);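 further: parasites grown with compound for 72 h before DNA staining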
# [19] = qHTS for differential inhibitors of proliferation of Plasmodium falciparum line Dd2 (AID 1882); conditions: Potency: Plasmodium falciparum Dd2 proliferation inhibition;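 further: compound exposure of 72 h on infected erythrocytes; nearly all actives have a fitted effect of over 65% in size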
# Method in brief: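 RBC culture, 0.3% parasitemia / 2.5% Hct final; cpd added by pin tool in DMSO; 72 h, 37 C, 5% CO2; lysis buffer + SYBR Green I, o/n RT dark; FI 485/535; norm. to artemisinin 0.29 uM and DMSO.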
# [20] = qHTS for differential inhibitors of proliferation of Plasmodium falciparum line W2 (AID 1883); conditions: Potency: Plasmodium falciparum W2 proliferation inhibition;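 further: potency means the concentration at half of the fitted maximal effect; parasites grown with compound for 72 h before lysis and staining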
# [21] = qHTS for differential inhibitors of proliferation of Plasmodium falciparum line HB3 (AID 1886); conditions: Potency: Plasmodium falciparum HB3 proliferation inhibition;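 further: parasites grown with compound for 72 h before SYBR Green readout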
# [22] = target: Ferritin light chain (Equus caballus) (UniProt P02791); test: qHTS Validation Assay for Identification of Novel General Anesthetics (AID 2323)
# Method in brief: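 Competitive displacement of the profluorescent anesthetic 1-AMA (50% saturated, PBS) from 10 uM apoferritin, 10 min, room temperature. Activity is normalized 380/535 nm fluorescence; concentration-response fitted with a four-parameter Hill equation.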
# [23] = target: ATP-dependent DNA helicase Q1 (Homo sapiens) (UniProt P46063); test: qHTS Validation Assay for Inhibitors of RecQ-Like Dna Helicase 1 (RECQ1) (AID 2353)
# Method in brief: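 RECQ1T1 50 nM; forked duplex (20 bp + 30-nt ss tails) 200 nM, ATP 2 mM final; pH 8.0, 2 mM MgCl2, 2.5 ug/ml poly(dI-dC); 15 min compound preincubation; discontinuous kinetic read over 2 h at RT.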
# [24] = target: RecQ-like DNA helicase BLM (Homo sapiens) (UniProt P54132); test: qHTS Validation Assay for Inhibitors of Bloom's syndrome helicase (BLM) (AID 2364)
# Method in brief: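 50 nM BLM preincubated 15 min at room temperature with compound in pH 8.0 Tris buffer containing 2.5 ug/ml poly(dI-dC); started with 200 nM TAMRA/BHQ-2 forked duplex and 2 mM ATP (final). Unwinding read as TAMRA fluorescence increase, two reads 2 h apart.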
# [25] = Validation screen for small molecules that induce DNA re-replication in MCF 10A normal breast cells (AID 463097); further: nearly all actives have a fitted effect of over 60% in size
# Method in brief: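 Read-out is Hoechst total nuclear intensity by fluorescence scanning imager, flagging increased high-DNA-content nuclei. Compounds were incubated with MCF 10A cells for 48 hr (37 C, 5% CO2) before 40 min staining.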
# [26] = Quantitative high throughput screen for delayed death inhibitors of the malarial parasite plastid, 96 hour incubation (AID 488745);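 further: luciferase-expressing P. falciparum in erythrocytes at 2% hematocrit and 0.1% parasitemia; nearly all actives have a fitted effect of over 70% in size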
# Method in brief: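 Luciferase-expressing P. falciparum, infected RBCs 2% Hct/0.1% parasitemia (final); 96 h cpd exposure, 37 C, 5% CO2; RPMI 1640 + 0.5% Albumax, bicarbonate, gentamycin. Readout: luminescence loss = growth inhibition.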
# [27] = Quantitative high throughput screen for delayed death inhibitors of the malarial parasite plastid, 48 hour incubation (AID 488752); further: nearly all actives have a fitted effect of over 65% in size
# Method in brief: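 Luciferase-expressing P. falciparum in RBCs, 2% Hct, 0.1% parasitemia final; RPMI 1640 + 0.5% Albumax; 48 h, 37 C, 5% CO2; luminescence readout, signal drop = growth inhibition.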
# [28] = target: M-phase phosphoprotein 8 (Homo sapiens) (UniProt Q99549); test: qHTS Validation Assay for Inhibitors for MPP8 Chromodomain Interactions with Methylated Histone Tails (AID 488949);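 further: AlphaScreen signal from MPP8 chromodomain bound to biotinylated H3K9me3 peptide; top concentration of the series differs between compounds; nearly all actives have a fitted effect of over 55% in size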
# Method in brief: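 AlphaScreen proximity signal from streptavidin donor and Ni-chelate acceptor beads (10 ug/mL each) reported binding of MPP8 to trimethyl-K9 H3(1-18) peptide, both at 50 nM. The complex formed 30 min before a 30 min compound exposure at room temperature, in PBS pH 7.4.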
# [29] = target: Transient receptor potential cation channel subfamily V member 1 (Homo sapiens) (UniProt Q8NER1); test: HTS Assay for Compounds that Act as Enhancers of the Vanilloid Receptor 1 (AID 488979)
# Sequence of Transient receptor potential cation channel subfamily V member 1 (Homo sapiens) (Q8NER1 whole entry, looked up): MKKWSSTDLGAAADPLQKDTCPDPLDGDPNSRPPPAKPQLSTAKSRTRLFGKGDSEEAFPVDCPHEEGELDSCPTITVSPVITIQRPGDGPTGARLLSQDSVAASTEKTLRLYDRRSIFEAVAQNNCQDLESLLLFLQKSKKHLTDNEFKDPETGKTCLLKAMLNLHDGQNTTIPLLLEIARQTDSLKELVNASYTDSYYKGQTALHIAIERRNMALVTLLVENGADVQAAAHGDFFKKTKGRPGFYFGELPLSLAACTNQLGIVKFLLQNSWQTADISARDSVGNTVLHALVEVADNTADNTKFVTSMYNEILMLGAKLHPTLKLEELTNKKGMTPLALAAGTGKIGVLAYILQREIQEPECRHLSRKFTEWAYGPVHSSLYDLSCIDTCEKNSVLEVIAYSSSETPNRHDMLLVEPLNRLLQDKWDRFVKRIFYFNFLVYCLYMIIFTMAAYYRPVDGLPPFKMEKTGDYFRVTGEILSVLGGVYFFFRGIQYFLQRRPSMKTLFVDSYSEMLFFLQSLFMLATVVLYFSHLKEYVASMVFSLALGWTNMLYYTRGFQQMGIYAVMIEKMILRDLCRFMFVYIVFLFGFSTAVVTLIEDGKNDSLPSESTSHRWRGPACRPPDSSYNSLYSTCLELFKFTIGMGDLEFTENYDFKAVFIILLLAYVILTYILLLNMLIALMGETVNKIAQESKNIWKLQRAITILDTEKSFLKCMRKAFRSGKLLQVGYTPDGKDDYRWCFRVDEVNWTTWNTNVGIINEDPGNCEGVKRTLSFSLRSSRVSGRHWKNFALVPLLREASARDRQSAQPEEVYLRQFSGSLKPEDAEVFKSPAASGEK
# Method in brief: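 TRPV1 cells loaded with Fluo-8 calcium dye; compound added and Ca2+ signal (ex 480/em 520 nm) followed 3 min, then capsaicin at EC20 added and read 2 more min to detect enhancement.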
# [30] = target: Thyrotropin receptor (Homo sapiens) (UniProt P16473); test: qHTS Assay for Antagonists of the Thyroid Stimulating Hormone Receptor (AID 488980)
# Method in brief: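 Inhibition of cAMP raised by EC80 TSH (4 nM final) was read by HTRF, with lysate cAMP competing against cAMP-d2 for cryptate antibody after 30 min at room temperature. The cells were transfected HEK293 held in phosphodiesterase inhibitor RO 20-1724 at 70 uM.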
# [31] = target: Galactokinase (Homo sapiens) (UniProt P51570); test: qHTS Validation Assay for Inhibitors of Human Galactokinase (GALK) (AID 493189)
# Method in brief: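 Inhibition was measured as remaining ATP, detected by luciferase luminescence after a 1 h room-temperature reaction. Final conditions: 5 nM GALK, 100 uM galactose, 35 uM ATP, pH 8.0 HEPES buffer.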
# [32] = Validation screen for small molecules that induce DNA re-replication in SW480 colon adenocarcinoma cells (AID 504364)
# Method in brief: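 Read-out: total Hoechst intensity of nuclei by fluorescence scanning imager; hits raise the fraction of nuclei with elevated DNA content. Cells received compound for 48 hr at 37 C before a 40 min stain.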
# [33] = target: DNA dC->dU-editing enzyme APOBEC-3G (Homo sapiens) (UniProt Q9HC16); test: qHTS for inhibitors of Vif-A3G interactions: Validation (AID 588379)
# Method in brief: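 Yellow fluorescence (Ex 488, Em 500-530) of Vif-coexpressing HeLa A3G-eYFP cells, scanned by Acumen cytometer, reports blocked A3G degradation. Cells plated at 700/well overnight at 37 deg C before compound addition, then a further overnight compound incubation at 37 deg C.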
# [34] = system: Zika virus NS2B-NS3 protease; test: Primary screen GU AMC qHTS for Zika virus inhibitors (AID 1347154); further: nearly all actives have a fitted effect of over 70% in size
# Method in brief: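 Unlinked Zika NS2B hydrophilic domain–NS3 protease complex at 25 nM in 10 mM Tris-HCl pH 8.0, 0.01% Tween 20, with an AMC peptide substrate. Fluorescence change (340/450 nm) over 15 min at room temperature, normalized to controls, fitted to 4-parameter Hill.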
compound,measurement,setting,value
NCCNS(=O)(=O)c1cccc2cnccc12,Potency,[1],inactive
same,"activity change, negative = inhibition",[2],-13.5% (inactive)
same,Potency,[3],> 46 µM (inactive)
same,Potency,[4],> 46 µM (inactive)
same,Potency,[5],inactive
same,Potency,[6],inactive
same,outcome,[7],inactive
same,Potency,[8],inactive
same,Potency,[9],inactive
same,Potency,[10],inactive
same,Potency,[11],inactive
same,outcome,[12],inactive
same,outcome,[13],inactive
same,Potency,[14],inactive
same,Potency,[15],inactive
same,Potency,[16],inactive
same,Potency,[17],inactive
same,Potency,[18],inactive
same,Potency,[19],inactive
same,Potency,[20],11.2 µM (active)
same,Potency,[21],inactive
same,outcome,[22],inactive
same,Potency,[23],inactive
same,Potency,[24],inactive
same,Potency,[25],inactive
same,Potency,[26],inactive
same,Potency,[27],inactive
same,Potency,[28],inactive
same,outcome,[29],inactive
same,outcome,[30],inactive
same,outcome,[31],inactive
same,outcome,[32],inactive
same,Potency,[33],inactive
same,Potency,[34],inactive
